Source: PubChem BioAssay AID485270 (The Scripps Research Institute Molecular Screening Center, 2010)
The campaign covered roughly 330,000 compounds. About 5,800 (1.8%) were called active. The full list was thinned out, with actives kept by preference. A number with no mark means an inactive call. Rule as the data show it: active = inhibition mostly above about 38% (no sharp cut-off); inactive = mostly below about 40%.

Target: Orexin/Hypocretin receptor type 1 (Homo sapiens) (UniProt O43613)
Test: blocks the human orexin 1 receptor (AID 485270);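 also: 0% = agonist challenge alone and 100% = reference antagonist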
Conditions: OX1R-expressing cells, FRET antagonist read-out; at 6.6 µM; hits give high values

Chain of Orexin/Hypocretin receptor type 1 (Homo sapiens) (O43613 whole entry, looked up): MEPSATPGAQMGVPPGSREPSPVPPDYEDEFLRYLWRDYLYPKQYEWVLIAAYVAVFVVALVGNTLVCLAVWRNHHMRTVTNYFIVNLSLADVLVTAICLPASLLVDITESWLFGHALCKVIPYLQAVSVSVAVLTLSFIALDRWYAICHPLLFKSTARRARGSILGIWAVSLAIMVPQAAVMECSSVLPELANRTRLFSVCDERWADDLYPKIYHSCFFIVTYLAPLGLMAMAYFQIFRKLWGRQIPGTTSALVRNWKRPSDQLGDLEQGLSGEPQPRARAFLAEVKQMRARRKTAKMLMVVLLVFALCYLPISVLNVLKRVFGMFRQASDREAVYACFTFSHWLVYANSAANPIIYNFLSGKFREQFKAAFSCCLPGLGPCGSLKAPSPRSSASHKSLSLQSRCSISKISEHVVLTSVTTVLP

Question: For `Cc1ccc(-c2cccc([C@H]3[C@@H]4C=CC[C@@H](C)[C@@H]4C(=O)N3Cc3ccccc3)c2)cc1`, which inhibition is on record?
Answer: Its inhibition is 5.7%.

Question: Which inhibition does the source give for `O=c1[nH]c(-c2ccccc2)c(-c2ccccc2)[nH]1` here?
Answer: Its inhibition is 8.25%.

Question: With `CC(=O)Nc1ccc(NC(=S)NC(=O)c2ccc([N+](=O)[O-])c(C)c2)cc1` as the compound, how does the inhibition read?
Answer: The inhibition was 4.21%.

Question: How did the inhibition turn out when `O=C(COC(=O)c1n[nH]c2ccccc12)Nc1ccccc1Br` was run?
Answer: Its inhibition is 19.4%.

Question: With `COc1ccc2nc3n(c(=O)c2c1)-c1ccc(Cl)cc1C(=O)NC3Cc1ccccc1` (stereo not given) as the compound, how does the inhibition read?
Answer: Its inhibition is 7.22%.

Question: Which inhibition does the source give for `Fc1ccccc1-c1cc2cc3c(cc2cn1)OCO3` here?
Answer: The inhibition was 66% (active).

Question: Which inhibition does the source give for `C[C@H](CO)N1C[C@H](C)[C@@H](CN(C)S(=O)(=O)c2ccc(F)cc2)Oc2ccc(NC(=O)CCC(F)(F)F)cc2C1=O` here?
Answer: Its inhibition is 9.27%.

Question: For `CCn1nnnc1SCC(=O)c1ccc(C)cc1C`, which inhibition is on record?
Answer: The inhibition was 12.5%.

Question: With `O=C(N/N=C/c1ccc([N+](=O)[O-])o1)c1cccc(S(=O)(=O)N2CCOCC2)c1` as the compound, how does the inhibition read?
Answer: Its inhibition is 44.6% (active).

Question: For `O=C(CN1C(=O)NC2(CCOc3ccccc32)C1=O)Nc1cccc([N+](=O)[O-])c1` (stereo not given), which inhibition is on record?
Answer: Its inhibition is 7.29%.

Question: With `COc1cc(C(=S)N2CCOCC2)cc(OC)c1OC(=O)c1cc([N+](=O)[O-])c(C)c([N+](=O)[O-])c1` as the compound, how does the inhibition read?
Answer: The inhibition was 8.29%.

Question: Which inhibition does the source give for `Cc1noc(C)c1NC(=O)Nc1ccc2c(c1)C(=O)N([C@H](C)CO)C[C@H](C)[C@@H](CN(C)S(=O)(=O)c1cn(C)cn1)O2` here?
Answer: Its inhibition is 0.36%.

Question: Which inhibition does the source give for `CC(=O)OCCC(C)C` here?
Answer: The inhibition was 3.23%.

Question: Which inhibition does the source give for `O=C1NC(=O)C2C1C(c1ccc([N+](=O)[O-])cc1)=NN2Cc1ccccc1` (stereo not given) here?
Answer: Its inhibition is 75.4% (active).

Question: Which inhibition does the source give for `O=C(c1cnccn1)N1CCN(S(=O)(=O)c2cccc(Cl)c2)CC1` here?
Answer: Its inhibition is 4.72%.

Question: Which inhibition does the source give for `COc1ccc(NC(=O)CN2C(=O)CSc3ccc(S(=O)(=O)N4CCC(C)CC4)cc32)cc1` here?
Answer: The inhibition was 3.75%.

Question: How did the inhibition turn out when `O=C(CCc1ccccc1)Nc1ncc([N+](=O)[O-])s1` was run?
Answer: The inhibition was 52.7% (active).

Question: How did the inhibition turn out when `COc1ccc(CCNC(=O)C(=O)NCC2CCCN2S(=O)(=O)c2cccs2)cc1OC` (stereo not given) was run?
Answer: Its inhibition is 17.3%.

Question: Which inhibition does the source give for `Cc1ccc2c(c1)nnc1nnc(SCC(=O)O)n12` here?
Answer: The inhibition was 89.5% (active).

Question: Which inhibition does the source give for `COC(=O)c1ccc(CNC(=O)c2ccc(S(=O)(=O)N3CCCCCC3)cc2)cc1` here?
Answer: Its inhibition is 13.9%.

Question: For `CSc1ncccc1C(=O)Nc1cccc(S(=O)(=O)N2CCOCC2)c1`, which inhibition is on record?
Answer: The inhibition was 9.4%.

Question: How did the inhibition turn out when `C=CCn1c(SCc2c(C(=O)OC)sc(N)c2C(=O)OC)nnc1-c1ccc(Cl)cc1` was run?
Answer: Its inhibition is 45.4% (active).

Question: How did the inhibition turn out when `Cn1c(N)c(C(=O)COC(=O)c2cccc(S(=O)(=O)N3CCOCC3)c2)c(=O)n(C)c1=O` was run?
Answer: The inhibition was 13.1%.

Question: How did the inhibition turn out when `O=C(C[C@H]1C/C=C\C[C@@H](NC(=O)OCC2c3ccccc3-c3ccccc32)C(=O)O[C@@H](c2ccccc2)CNC1=O)N[C@H](CO)Cc1ccccc1` was run?
Answer: Its inhibition is 6.4%.

Question: Which inhibition does the source give for `COc1ccc(S(=O)(=O)N(C)C[C@@H]2Oc3ccc(NS(=O)(=O)c4cn(C)cn4)cc3C(=O)N([C@@H](C)CO)C[C@@H]2C)cc1` here?
Answer: Its inhibition is 1.11%.

Question: How did the inhibition turn out when `O=C(COC(=O)c1ccc(Br)o1)NC12CC3CC(CC(C3)C1)C2` was run?
Answer: Its inhibition is 1.86%.

Question: `CSc1ccccc1OCc1cc(C(=O)N(C)CCc2c(C)n[nH]c2C)no1` was tested. Which inhibition did it give?
Answer: The inhibition was 43.7% (active).

Question: For `Cc1ccc(S(=O)(=O)N(CC(=O)N2CCc3ccccc3C2)c2cccc(Cl)c2)cc1`, which inhibition is on record?
Answer: Its inhibition is 40%.

Question: `O=C1CCC/C=C\C[C@@H](CC(=O)N(CCO)Cc2ccccc2)C(=O)NCCO1` was tested. Which inhibition did it give?
Answer: The inhibition was 3.3%.

Question: Which inhibition does the source give for `N#CCCN(C(=O)COC(=O)c1ccc(S(=O)(=O)N2CCCCCC2)cc1)c1ccccc1` here?
Answer: The inhibition was 16.8%.

Question: How did the inhibition turn out when `CC(NC(=O)c1cccc2ccccc12)c1ccc2c(c1)CCCC2` (stereo not given) was run?
Answer: The inhibition was 79% (active).

Question: How did the inhibition turn out when `CCc1cccc2c(=O)c(C(=O)NCCCOC)c[nH]c12` was run?
Answer: Its inhibition is 21.4%.

Question: For `CN(CCOc1ccc(Br)cc1)CC(=O)Nc1cccc(S(=O)(=O)NC2=NCCC2)c1`, which inhibition is on record?
Answer: The inhibition was 18.8%.

Question: For `CN1CCN(c2ccc(S(=O)(=O)Nc3ccccc3)cc2[N+](=O)[O-])CC1`, which inhibition is on record?
Answer: Its inhibition is 27.9%.

Question: For `CCn1c(=N)c(C(=O)NCCCOC)cc2c(=O)n3cccc(C)c3nc21`, which inhibition is on record?
Answer: Its inhibition is 141% (active).

Question: Which inhibition does the source give for `O=C(O)c1cccc(NC(=S)N/N=C/c2c[nH]c3ccccc23)c1` here?
Answer: Its inhibition is 18.9%.

Question: With `C=CC[C@H](CC(=O)N(CCO)Cc1ccccc1)C(=O)N[C@@H](COC(=O)[C@@H](CC=C)Cc1ccc(F)cc1)Cc1ccccc1` as the compound, how does the inhibition read?
Answer: Its inhibition is 10.8%.

Question: Which inhibition does the source give for `COc1ccc(OC)c(NC(=O)C2CCCN2S(=O)(=O)c2cccc3nsnc23)c1` (stereo not given) here?
Answer: Its inhibition is 44.2% (active).

Question: `COc1ccccc1C(=O)COC(=O)COc1ccc(C#N)cc1` was tested. Which inhibition did it give?
Answer: The inhibition was 5.7%.

Question: Which inhibition does the source give for `Cc1cc(/C=N/NC(=O)c2cccnc2)c(C)n1CC(C)C` here?
Answer: Its inhibition is 3.61%.

Question: For `Cc1ccc(/C=C/C(=O)Nc2ccc([N+](=O)[O-])c(NC(=O)/C=C/c3ccc(C)o3)c2)o1`, which inhibition is on record?
Answer: The inhibition was 13.2%.

Question: How did the inhibition turn out when `COc1ccccc1N(CCOc1ccccc1)S(=O)(=O)c1ccccc1` was run?
Answer: Its inhibition is 26.3%.

Question: How did the inhibition turn out when `COc1cc(NC(=O)c2[nH]cnc2C(N)=O)cc(C(=O)Nc2cccc(C(F)(F)F)c2)c1` was run?
Answer: The inhibition was 33.6%.

Question: How did the inhibition turn out when `COC(=O)c1ccc(NC(=O)Nc2ccc(C)cc2)cc1` was run?
Answer: The inhibition was 15.3%.

Question: How did the inhibition turn out when `O=C(OC1CCOC1=O)c1ccc(-c2nc3ccccc3s2)s1` (stereo not given) was run?
Answer: The inhibition was 119% (active).

Question: Which inhibition does the source give for `C=CC[C@@H](CC(=O)NCCO)C(=O)N[C@H](C)COC(=O)[C@@H](CC=C)CC(=O)OC(C)(C)C` here?
Answer: Its inhibition is 5%.

Question: For `COc1cccc(-c2sc3ccc(OC)cc3c2-c2ccc(OCCN3CCCCC3)cc2)c1`, which inhibition is on record?
Answer: The inhibition was 3.65%.

Question: `CCN(CC)c1ccc(/C=N/NC(=O)CNC(=O)c2cccnc2)cc1` was tested. Which inhibition did it give?
Answer: The inhibition was 3.18%.

Question: For `CCCNC(=O)C1CC(=O)N(c2ccc(OCC(=O)Nc3cccc(C)c3C)cc2)C1` (stereo not given), which inhibition is on record?
Answer: Its inhibition is 7.42%.

Question: Which inhibition does the source give for `O=C(N/N=C/c1c[nH]c2ccccc12)c1ccccc1O` here?
Answer: Its inhibition is -0.06%.

Question: How did the inhibition turn out when `COC(=O)c1ccc(NC(=O)c2cc3c(CO)cnc(C)c3oc2=Nc2cccc(C(N)=O)c2)cc1` was run?
Answer: Its inhibition is 7.42%.

Question: Which inhibition does the source give for `COc1ccc(-c2c(C#Cc3ccsc3)c3cc(-c4ccc(CN5CCOCC5)cc4)ccc3n2C)cc1` here?
Answer: The inhibition was 8.67%.

Question: How did the inhibition turn out when `COc1cccc(NC(=O)COC(=O)c2ccc3ccccc3n2)c1` was run?
Answer: The inhibition was 10.5%.

Question: How did the inhibition turn out when `COc1ccc(C)cc1-n1nnnc1SCc1nc2ccccc2c(=O)[nH]1` was run?
Answer: Its inhibition is 35.5%.

Question: How did the inhibition turn out when `O=[N+]([O-])c1cccc2ncccc12` was run?
Answer: The inhibition was 22.2%.
